“And” between values parts separate entries of the source, which are not always exact repeats. Equal entries are not always repeated. Records with an inconclusive call do not appear. More than one record can exist for a structure, and the calls need not agree. The source made the active and inactive calls. Unless noted, calls follow the shape of the dose curve; as a rule, active = well fitted curve in the direction sought with a large enough effect in the repeat runs; inconclusive = weak or mixed curves; inactive = no such curve, though single readings can be large; an effect the other way counts as inactive or inconclusive.
Assays:
[1] = A CellTox Green Cytotoxicity Assay to monitor cytotoxicity in HEK293 cells - 32 hour (AID 1224881); also: nearly all actives have a fitted effect of over 40% in size; also: potency is read from the fitted curve at half-maximal effect
How it was run: (§1)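 Seeding of HEK293 cells together with cytotoxicity dye preceded a 5 h incubation at 37 C/5% CO2. Test compounds in DMSO were then added and fluorescence monitored across 40 h.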

[2] = A CellTox Green Cytotoxicity Assay to monitor cytotoxicity in HepG2 cells - 0 hour (AID 1224882); also: nearly all actives have a fitted effect of over 35% in size; also: potency is read from the fitted curve at half-maximal effect
How it was run: (§2)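 Nonlytic assay: viable cells exclude the dye, so fluorescence scales with cell death. HepG2 at 600 cells/well, compounds added after 5 h, signal read across 40 h.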

[3] = A CellTox Green Cytotoxicity Assay to monitor cytotoxicity in HepG2 cells - 32 hour (AID 1224883); also: nearly all actives have a fitted effect of over 50% in size; also: potency is read from the fitted curve at half-maximal effect
How it was run: as §2

[4] = A CellTox Green Cytotoxicity Assay to monitor cytotoxicity in HEK293 cells - 8 hour (AID 1224884); also: nearly all actives have a fitted effect of over 35% in size; also: potency is read from the fitted curve at half-maximal effect
How it was run: as §1

[5] = qHTS RealTime-Glo MT Cell Viability Assay in HepG2 cells - 16 hour (AID 1224885); also: nearly all actives have a fitted effect of over 50% in size
How it was run: (§3)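 Viability was tracked continuously by NanoLuc luminescence from prosubstrate reduced by living HepG2 cells, at successive time points over 40 h of compound exposure. Cells with reagent were preincubated 5 h at 37 °C before compound addition.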

[6] = qHTS RealTime-Glo MT Cell Viability Assay in HEK293 cells - 24 hour (AID 1224886); also: nearly all actives have a fitted effect of over 50% in size; also: potency is read from the fitted curve at half-maximal effect
How it was run: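 Viability tracked continuously by luminescence as live cells reduce a prosubstrate for NanoLuc; HEK293 cells preincubated 5 h, compound-treated at 37 C, and read at 0, 8, 16, 24, 32 and 40 h.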

[7] = qHTS RealTime-Glo MT Cell Viability Assay in HEK293 cells - 8 hour (AID 1224887); also: top concentration of the series differs between compounds; nearly all actives have a fitted effect of over 50% in size
How it was run: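 Tox21 screen in HEK293 using RealTime-Glo MT chemistry, with cells and reagent co-dispensed. Luminescence proportional to viable cell number was captured at intervals during 40 h compound exposure at 37 C.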

[8] = A CellTox Green Cytotoxicity Assay to monitor cytotoxicity in HEK293 cells - 16 hour (AID 1224888); also: nearly all actives have a fitted effect of over 35% in size; also: potency is read from the fitted curve at half-maximal effect
How it was run: as §1

[9] = qHTS RealTime-Glo MT Cell Viability Assay in HepG2 cells - 0 hour (AID 1224889); also: nearly all actives have a fitted effect of over 50% in size; also: potency is read from the fitted curve at half-maximal effect
How it was run: as §3

[10] = A CellTox Green Cytotoxicity Assay to monitor cytotoxicity in HepG2 cells - 8 hour (AID 1224890); also: nearly all actives have a fitted effect of over 45% in size; also: potency is read from the fitted curve at half-maximal effect
How it was run: as §2

[11] = qHTS assay to identify small molecule antagonists of the estrogen receptor alpha (ER-alpha) signaling pathway using the BG1 cell line in the presence of 0.1 nM 17-beta-estradiol - cell viability counter screen (AID 1259241); also: nearly all actives have a fitted effect of over 40% in size; also: potency is read from the fitted curve at half-maximal effect
How it was run: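 Measures cytotoxicity alongside the ER-alpha antagonist readout: VM7Luc4E2 cells, charcoal-stripped serum, 0.1 nM 17beta-estradiol final, 22 hr compound incubation at 37C, CellTiter-Fluor fluorescence.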

[12] = qHTS assay to identify small molecule antagonists of the androgen receptor (AR) signaling pathway using the MDA cell line in the presence of 0.5 nM R1881 - cell viability counter screen (AID 1259242); also: nearly all actives have a fitted effect of over 45% in size; also: potency is read from the fitted curve at half-maximal effect
How it was run: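 R1881 at 0.5 nM final stimulated MDA-kb2 cells during 16 hr compound treatment at 37C. Cytotoxicity read: CellTiter-Fluor fluorescence after 30 min.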

[13] = qHTS assay to identify small molecule HDAC inhibitors (AID 1259364);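 also: wild-type HCT-116 cells with endogenous class I/II HDAC activity; top concentration of the series differs between compounds; nearly all actives have a fitted effect of over 45% in size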
How it was run: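 Relative class I and II HDAC activity is taken from the luminogenic signal in HCT-116 cells, with compound exposure 2 hr and reagent development 30 min at room temperature.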

[14] = qHTS assay to identify small molecule HDAC inhibitors - cell viability counter screen (AID 1259365)
How it was run: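 Following a 2hr exposure of overnight-plated wild-type HCT-116 cells to DMSO-delivered compounds, CellTiter-Glo was added and luminescence recorded after 30min at room temperature.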

[15] = qHTS assay to identify small molecule agonists of the sonic hedgehog signaling (Shh) pathway - cell viability counter screen (AID 1259366); also: nearly all actives have a fitted effect of over 50% in size; also: potency is read from the fitted curve at half-maximal effect
How it was run: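 After a 4hr attachment at 37C, NIH/3T3 cells bearing an integrated Gli1-driven luciferase reporter were dosed with compounds. Treatment lasted 24hr, with the final hour including CellTiter-Fluor for a fluorescence viability measurement.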

[16] = qHTS assay to identify small molecule antagonists of the sonic hedgehog signaling (Shh) pathway - cell viability counter screen (AID 1259367); also: nearly all actives have a fitted effect of over 55% in size; also: potency is read from the fitted curve at half-maximal effect
How it was run: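 Cells: 3T3 Gli1-Luc, 2,000/well, 4 hr pre-incubation. Compounds in DMSO, then conditioned medium. Incubation 24 hr, 37C, 5% CO2. CellTiter-Fluor at 23 hr, 1 hr, fluorescence.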

[17] = qHTS assay to identify small molecule agonists of the sonic hedgehog signaling (Shh) pathway (AID 1259368; calls by dose curve;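 also: NIH/3T3-derived 3T3Gli1-Luc cells carrying a stable Gli1-driven firefly luciferase reporter; series mostly up to about 92 µM; nearly all actives have a fitted effect of over 15% in size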)
How it was run: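 Mouse fibroblast (NIH/3T3) reporter cells with stably integrated Gli1-Luc were treated 24 hr with compound; firefly luciferase luminescence served as the read-out.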

[18] = biological target: Estrogen receptor (Homo sapiens) (UniProt P03372); assay: qHTS assay to identify small molecule antagonists of the estrogen receptor alpha (ER-alpha) signaling pathway using the BG1 cell line in the presence of 0.1 nM 17-beta-estradiol (AID 1259244); also: nearly all actives have a fitted effect of over 50% in size
How it was run: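 VM7Luc4E2; 4xERE-luciferase; 0.1 nM E2 final; 22 h co-incubation, 37C; ONE-Glo luminescence after 30 min at room temperature.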

[19] = qHTS assay to identify small molecule phospholipidosis (PLD) inducers (AID 1259344; active = well fitted curve in the direction sought with a large enough effect; an effect the other way counts as inactive or inconclusive)
How it was run: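 Phospholipidosis is scored by imaging LipidTOX-stained pits in HepG2 cells exposed to compound for 24 h at 37 C; pit counts and integrated intensities per well and per cell serve as outputs.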

[20] = biological target: Androgen receptor (Homo sapiens) (UniProt P10275); assay: qHTS assay to identify small molecule antagonists of the androgen receptor (AR) signaling pathway using the MDA cell line in the presence of 0.5 nM R1881 (AID 1259243); also: nearly all actives have a fitted effect of over 50% in size
How it was run: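 We exposed MDA-kb2 cells to compounds under 0.5 nM R1881 stimulation for 16 hr at 37C and quantified MMTV-driven luciferase by luminescence.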

Measured: Potency

Sequence of Androgen receptor (Homo sapiens) (P10275 whole entry, looked up): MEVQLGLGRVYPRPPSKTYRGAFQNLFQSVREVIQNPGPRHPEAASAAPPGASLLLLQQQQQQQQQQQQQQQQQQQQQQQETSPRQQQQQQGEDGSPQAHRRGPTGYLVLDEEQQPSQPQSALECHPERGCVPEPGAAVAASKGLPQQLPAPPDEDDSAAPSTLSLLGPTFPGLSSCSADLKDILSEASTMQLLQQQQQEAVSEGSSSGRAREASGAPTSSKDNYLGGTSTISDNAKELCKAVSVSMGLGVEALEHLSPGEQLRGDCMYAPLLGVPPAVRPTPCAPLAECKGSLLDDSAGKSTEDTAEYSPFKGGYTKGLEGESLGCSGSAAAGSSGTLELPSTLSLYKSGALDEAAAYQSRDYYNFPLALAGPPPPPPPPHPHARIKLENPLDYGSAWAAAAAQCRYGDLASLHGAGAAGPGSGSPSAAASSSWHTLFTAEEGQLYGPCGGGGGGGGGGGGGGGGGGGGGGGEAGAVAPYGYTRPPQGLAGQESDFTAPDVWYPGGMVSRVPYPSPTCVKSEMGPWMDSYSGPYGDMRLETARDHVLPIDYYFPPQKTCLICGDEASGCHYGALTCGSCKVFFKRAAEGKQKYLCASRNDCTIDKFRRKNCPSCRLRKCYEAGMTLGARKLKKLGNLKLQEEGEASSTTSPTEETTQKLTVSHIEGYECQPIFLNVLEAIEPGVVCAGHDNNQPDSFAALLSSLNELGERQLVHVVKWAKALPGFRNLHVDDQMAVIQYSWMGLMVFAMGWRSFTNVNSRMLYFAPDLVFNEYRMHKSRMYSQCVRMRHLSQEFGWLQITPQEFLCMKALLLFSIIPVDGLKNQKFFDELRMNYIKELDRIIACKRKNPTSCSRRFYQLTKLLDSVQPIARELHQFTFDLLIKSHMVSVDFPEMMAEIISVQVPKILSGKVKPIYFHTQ
Sequence of Estrogen receptor (Homo sapiens) (P03372 whole entry, looked up): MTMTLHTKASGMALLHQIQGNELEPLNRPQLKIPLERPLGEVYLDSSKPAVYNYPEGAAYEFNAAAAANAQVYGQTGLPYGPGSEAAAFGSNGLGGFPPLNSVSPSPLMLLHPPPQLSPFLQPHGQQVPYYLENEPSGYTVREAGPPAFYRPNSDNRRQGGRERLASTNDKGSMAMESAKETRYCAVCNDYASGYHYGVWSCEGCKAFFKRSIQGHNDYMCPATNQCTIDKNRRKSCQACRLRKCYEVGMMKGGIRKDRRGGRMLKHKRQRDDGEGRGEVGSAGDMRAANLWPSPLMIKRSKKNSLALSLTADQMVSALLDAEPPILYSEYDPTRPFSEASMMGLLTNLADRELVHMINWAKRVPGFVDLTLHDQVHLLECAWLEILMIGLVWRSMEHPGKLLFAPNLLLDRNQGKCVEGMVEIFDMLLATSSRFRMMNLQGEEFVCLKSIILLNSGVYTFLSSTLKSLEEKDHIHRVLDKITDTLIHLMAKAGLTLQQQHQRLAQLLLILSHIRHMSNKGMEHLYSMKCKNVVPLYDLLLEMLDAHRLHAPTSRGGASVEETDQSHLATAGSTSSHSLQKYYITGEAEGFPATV

COc1c(Cl)c(Cl)c(Cl)c(Cl)c1Cl
not listed: [18] | [19] | [20]
inactive: all other assays above

C/C=C/C(=O)O
not listed: [18] | [19] | [20]
inactive: all other assays above

C[C@]12CC[C@H]3[C@@H](CCC4=CC(=O)CC[C@@]43C)[C@@H]1CC[C@@H]2C(=O)CO
active: [6] 24.5 µM | [9] 4.36 µM and 9.52 µM
not listed: [20]
inactive: all other assays above

O=C1OC2(c3cc(Br)c(O)c(Br)c3Oc3c2cc(Br)c(O)c3Br)c2c(Cl)c(Cl)c(Cl)c(Cl)c21
active: [1] 4.91 µM and 26.5 µM | [2] 39 µM and 26.5 µM | [3] 3.1 µM and 23.6 µM | [4] 3.9 µM and 23.6 µM | [8] 2.76 µM and 23.6 µM | [9] 55 µM | [10] 3.47 µM and 16.7 µM | [11] 8.64 µM and 23.4 µM | [12] 6.12 µM and 18.6 µM | [15] 9.7 µM and 16.6 µM | [16] 3.86 µM and 14.8 µM
inactive: [5] | [6] | [7] | [13] | [14] | [17]

C=C(C)C(=O)OCCOC(=O)C(=C)C
not listed: [19]
inactive: all other assays above

CCCC(=O)O
not listed: [18] | [20]
inactive: all other assays above

OCCO
not listed: [19]
inactive: all other assays above

CCC(C)(O)CCCC(C)C (stereo unspecified)
not listed: [19] | [20]
inactive: all other assays above

CCCc1c(OCCCCc2nn[nH]n2)ccc(C(C)=O)c1O
not listed: [9] | [20]
inactive: all other assays above

COC(=O)c1ccccc1
inactive and 12.3 µM (active): [6]
not listed: [18] | [19] | [20]
inactive: all other assays above

CN(C)c1nc(N(C)C)nc(N(C)C)n1
not listed: [18] | [20]
inactive: all other assays above

c1ccc2c(c1)c1cccc3ccc4cccc2c4c31
inactive and 19.5 µM (active): [6]
not listed: [9] | [19]
inactive: all other assays above

COC(=O)CCC(=O)OC
not listed: [19] | [20]
inactive: all other assays above

OC(CCl)CCl
not listed: [19] | [20]
inactive: all other assays above

Reference: PubChem BioAssay (Tox21)
